Measured values reported in PubChem BioAssay (EPA / NIEHS).
Inconclusive results are not listed. Activity calls are given as the source filed them. The calls were made as follows, unless noted: active = hit-call score of the fitted dose curve at least 0.9, where 1 is the maximum; inactive = score below 0.9.

Legend:
[1] = ATG_M_06_TRANS: Attagene TRANS-FACTORIAL HepG2 Assay for M06 Transcription Factor (Internal Marker) (AID 2282983; active = hit-call score of the fitted dose curve at least 0.9, where 1 is the maximum;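 as to AC50: potency for rise in reporter mRNA above DMSO baseline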); conditions: HepG2 Attagene TRANS M06 internal marker reporter
In short: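 Read-out: fluorescent reporter cDNA fragments resolved by capillary electrophoresis after RT-PCR and HpaI cut. Source cells were HepG2 carrying transfected multi-reporter GAL4 constructs, dosed 24 h. Increase over DMSO control analysed.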

[2] = ATG_M_32_TRANS: Attagene TRANS-FACTORIAL HepG2 Assay for M32 Transcription Factor (Internal Marker) (AID 2282984; active = hit-call score of the fitted dose curve at least 0.9, where 1 is the maximum); conditions: HepG2 Attagene TRANS M32 internal marker reporter
In short: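 Cell-based TRANS-format assay in HepG2: exogenous chimeric GAL4 reporter units transiently expressed, compounds applied 24 h. Reporter mRNA detected by RT-PCR plus capillary electrophoresis; this readout is an internal background marker.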

[3] = biological target: Nuclear receptor subfamily 4 group A member 2 (Homo sapiens) (UniProt P43354); test: ATG_NURR1_TRANS: Attagene TRANS-FACTORIAL HepG2 Assay for human Nuclear Receptor Related Protein 1 (NURR1) (AID 2282985; active = hit-call score of the fitted dose curve at least 0.9, where 1 is the maximum); conditions: HepG2 Attagene TRANS reporter, mRNA readout
Chain of Nuclear receptor subfamily 4 group A member 2 (Homo sapiens) (P43354 whole entry, looked up, the tested form may be a part): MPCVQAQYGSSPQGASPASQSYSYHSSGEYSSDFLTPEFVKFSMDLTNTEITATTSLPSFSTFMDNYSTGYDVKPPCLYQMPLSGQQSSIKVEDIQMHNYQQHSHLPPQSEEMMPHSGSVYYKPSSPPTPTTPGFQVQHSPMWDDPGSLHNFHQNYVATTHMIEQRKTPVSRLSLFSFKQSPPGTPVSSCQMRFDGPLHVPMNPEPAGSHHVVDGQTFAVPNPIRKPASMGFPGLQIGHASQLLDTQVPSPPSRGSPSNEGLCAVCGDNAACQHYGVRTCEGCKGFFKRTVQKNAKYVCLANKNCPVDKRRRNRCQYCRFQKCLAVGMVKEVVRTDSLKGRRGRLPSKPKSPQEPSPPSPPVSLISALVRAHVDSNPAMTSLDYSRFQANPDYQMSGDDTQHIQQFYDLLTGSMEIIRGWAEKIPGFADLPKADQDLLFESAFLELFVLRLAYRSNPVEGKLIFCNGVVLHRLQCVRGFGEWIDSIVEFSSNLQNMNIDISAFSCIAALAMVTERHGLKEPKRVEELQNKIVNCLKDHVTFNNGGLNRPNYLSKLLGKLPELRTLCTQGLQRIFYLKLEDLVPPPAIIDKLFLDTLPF
In short: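 Measures transcriptional activation by an exogenous NR-Gal4 chimera in transfected HepG2 liver cells. After 24 h, reporter RNA is reverse-transcribed, amplified and resolved by capillary electrophoresis; DMSO defines baseline.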

[4] = biological target: Transcriptional activator Myb (Homo sapiens) (UniProt P10242); test: ATG_Myb_CIS: Attagene CIS-FACTORIAL HepG2 Assay for human Myeloblastosis (Myb) Proto-Oncogene Transcription Factor (AID 2282986); conditions: HepG2 Attagene CIS-FACTORIAL Myb reporter transcription; actives raise or lower the signal
Chain of Transcriptional activator Myb (Homo sapiens) (P10242 whole entry, looked up): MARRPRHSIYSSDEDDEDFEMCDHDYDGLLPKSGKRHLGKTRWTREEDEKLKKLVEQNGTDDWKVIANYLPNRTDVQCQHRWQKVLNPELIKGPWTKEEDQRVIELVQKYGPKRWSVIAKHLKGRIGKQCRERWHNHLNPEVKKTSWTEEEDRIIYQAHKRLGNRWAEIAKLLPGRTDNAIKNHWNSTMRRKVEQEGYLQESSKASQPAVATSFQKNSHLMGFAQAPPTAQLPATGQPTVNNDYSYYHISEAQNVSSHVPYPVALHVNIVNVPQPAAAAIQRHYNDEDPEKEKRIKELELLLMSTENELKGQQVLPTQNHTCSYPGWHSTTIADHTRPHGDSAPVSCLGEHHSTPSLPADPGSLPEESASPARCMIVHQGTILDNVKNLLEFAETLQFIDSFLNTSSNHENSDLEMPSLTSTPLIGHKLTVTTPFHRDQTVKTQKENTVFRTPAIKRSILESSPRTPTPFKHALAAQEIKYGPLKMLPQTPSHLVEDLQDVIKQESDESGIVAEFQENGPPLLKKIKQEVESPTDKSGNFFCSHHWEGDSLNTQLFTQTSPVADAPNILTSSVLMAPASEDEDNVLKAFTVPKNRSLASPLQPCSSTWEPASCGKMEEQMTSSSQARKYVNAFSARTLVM
In short: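 Multiplexed cis-reporter system in HepG2: transient transfection, 24 h treatment, mRNA readout by RT-PCR and capillary electrophoresis. Both increases and decreases are scored versus DMSO negative control.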

[5] = biological target: Nuclear respiratory factor 1 (Homo sapiens) (UniProt Q16656); test: ATG_NRF1_CIS: Attagene CIS-FACTORIAL HepG2 Assay for human Nuclear Respiratory Factor 1 (NRF1) Orphan Gene (AID 2282987); conditions: HepG2 NRF1 cis-element reporter, Attagene multiplex; actives raise or lower the signal
Chain of Nuclear respiratory factor 1 (Homo sapiens) (Q16656 whole entry, looked up): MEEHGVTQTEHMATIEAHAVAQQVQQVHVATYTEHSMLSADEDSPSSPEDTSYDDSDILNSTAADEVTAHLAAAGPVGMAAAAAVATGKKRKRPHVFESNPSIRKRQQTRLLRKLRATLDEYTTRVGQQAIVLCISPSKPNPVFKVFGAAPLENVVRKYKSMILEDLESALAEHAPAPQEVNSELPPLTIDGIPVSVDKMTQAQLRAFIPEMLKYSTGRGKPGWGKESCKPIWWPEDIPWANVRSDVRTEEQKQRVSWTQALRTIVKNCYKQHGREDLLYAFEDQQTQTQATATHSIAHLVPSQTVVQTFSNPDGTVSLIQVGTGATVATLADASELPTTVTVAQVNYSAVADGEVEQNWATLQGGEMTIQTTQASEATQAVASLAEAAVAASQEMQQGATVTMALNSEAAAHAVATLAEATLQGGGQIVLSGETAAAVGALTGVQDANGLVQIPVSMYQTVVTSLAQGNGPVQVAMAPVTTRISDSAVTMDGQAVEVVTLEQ
In short: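 Endogenous factor activity was captured via cis-element-driven reporter transcripts in HepG2 cells. Following 24 h chemical treatment, transcripts were quantified by RT-PCR and capillary electrophoresis.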

[6] = ATG_M_61_TRANS: Attagene TRANS-FACTORIAL HepG2 Assay for M61 Transcription Factor (Internal Marker) (AID 2282988); conditions: HepG2 Attagene TRANS M61 internal marker reporter
In short: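 Background-control reporter transcript, measured after 24 h chemical exposure of transiently transfected HepG2 cells carrying multiple GAL4-UAS reporter units. Read-out by RT-PCR with 6-FAM primer extension and capillary electrophoresis, gain of signal versus DMSO.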

[7] = ATG_NFI_CIS: Attagene CIS-FACTORIAL HepG2 Assay for human Nuclear Factor I (NFI) (AID 2282989); conditions: HepG2 cis-regulatory reporter, NFI response element transcription; actives raise or lower the signal
In short: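 Cells: human liver HepG2, transiently transfected with promoter-regulated reporter transcription units. Exposure 24 h. Detection: fluorescent RT-PCR products separated by capillary electrophoresis, normalised to DMSO negative control.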

[8] = biological target: Myc proto-oncogene protein (Homo sapiens) (UniProt P01106); test: ATG_Myc_CIS: Attagene CIS-FACTORIAL HepG2 Assay for human Myelocytomatosis (Myc) Proto-Oncogene Transcription Factor (AID 2282990); conditions: HepG2, Attagene cis-reporter transcription factor activity; actives raise or lower the signal
Chain of Myc proto-oncogene protein (Homo sapiens) (P01106 whole entry, looked up): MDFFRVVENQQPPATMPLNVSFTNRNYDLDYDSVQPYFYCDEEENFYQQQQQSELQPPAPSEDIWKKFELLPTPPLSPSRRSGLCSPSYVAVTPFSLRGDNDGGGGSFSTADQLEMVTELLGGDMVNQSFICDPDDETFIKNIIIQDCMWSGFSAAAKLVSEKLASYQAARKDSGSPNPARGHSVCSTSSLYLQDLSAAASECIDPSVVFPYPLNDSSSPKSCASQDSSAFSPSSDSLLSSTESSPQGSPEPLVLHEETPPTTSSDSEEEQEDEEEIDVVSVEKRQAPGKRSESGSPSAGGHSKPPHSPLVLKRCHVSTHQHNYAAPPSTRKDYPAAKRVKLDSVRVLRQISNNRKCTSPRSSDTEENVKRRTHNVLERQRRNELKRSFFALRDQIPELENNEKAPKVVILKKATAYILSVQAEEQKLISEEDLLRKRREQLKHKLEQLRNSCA
In short: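 HepG2, transient MRTU transfection (cis promoters, endogenous TFs); 24 h dosing; TriZol RNA → oligo(dT) RT → PCR → 6-FAM primer extension → HpaI cut → CE. Bidirectional fit vs DMSO.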

[9] = ATG_NF_kB_CIS: Attagene CIS-FACTORIAL HepG2 Assay for human Nuclear Factor Kappa B (NF-kB) (AID 2282991); conditions: HepG2 Attagene cis-factorial NF-kB reporter mRNA; actives raise or lower the signal
In short: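 After 24 h compound incubation, transfected HepG2 cells yield total RNA; reporter cDNA is PCR-amplified, end-labelled with 6-FAM, HpaI-digested and analysed on a genetic analyser. Endogenous factor activity, DMSO-referenced bidirectional fit.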

[10] = ATG_NRF2_ARE_CIS: Attagene CIS-FACTORIAL HepG2 Assay for human Nuclear Factor Erythroid 2 Related Factor 2 (NFR2) response to Antioxidant Response Elements (ARE) (AID 2282992); conditions: HepG2 Attagene ARE/NRF2 reporter, transcription factor activity; actives raise or lower the signal;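 as to AC50: reporter mRNA level measured by RT-PCR and capillary electrophoresis fluorescence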
In short: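 Endogenous transcription factor activity in human liver HepG2 cells is tracked via a cis-element-driven reporter within a multiplexed set. mRNA induction is read by RT-PCR and capillary electrophoresis after 24 h, with DMSO as baseline.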

[11] = ATG_Oct_MLP_CIS: Attagene CIS-FACTORIAL HepG2 Assay for human Octamer-Binding Transcription Factor (Oct) (AID 2282993); conditions: HepG2 Attagene cis-factorial Oct reporter, mRNA; actives raise or lower the signal
In short: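 HepG2, transient MRTU transfection, cis promoter elements; 24 h dosing; RT-PCR/CE fluorescence read-out of reporter mRNA; fit both directions vs DMSO.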

[12] = biological target: Cellular tumor antigen p53 (Homo sapiens) (UniProt P04637); test: ATG_p53_CIS: Attagene CIS-FACTORIAL HepG2 Assay for human p53 Transcription Factor (AID 2282994); conditions: HepG2 p53 cis-element reporter, Attagene mRNA; actives raise or lower the signal
Chain of Cellular tumor antigen p53 (Homo sapiens) (P04637 whole entry, looked up, the tested form may be a part): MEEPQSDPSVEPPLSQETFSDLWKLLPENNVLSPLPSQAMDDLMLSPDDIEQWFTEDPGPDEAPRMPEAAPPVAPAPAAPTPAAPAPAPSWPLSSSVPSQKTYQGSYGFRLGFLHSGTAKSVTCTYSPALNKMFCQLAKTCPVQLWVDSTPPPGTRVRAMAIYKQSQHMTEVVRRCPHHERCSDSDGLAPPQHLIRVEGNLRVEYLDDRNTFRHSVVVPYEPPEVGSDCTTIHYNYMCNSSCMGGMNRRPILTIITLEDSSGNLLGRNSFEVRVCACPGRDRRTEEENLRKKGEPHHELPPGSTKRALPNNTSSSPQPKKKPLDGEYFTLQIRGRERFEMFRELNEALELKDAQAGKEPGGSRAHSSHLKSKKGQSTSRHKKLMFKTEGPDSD
In short: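 Steps: transfect HepG2 with multiplexed cis reporter constructs; dose chemicals 24 h; extract RNA, reverse-transcribe, PCR-amplify reporter sequences; FAM-label, HpaI-digest, resolve fragments by CE. Activity fitted both directions relative to DMSO.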

[13] = biological target: human Peroxisome Proliferator-activated Receptor alpha (PPARa), PPARA (gene 5465) (UniProt Q07869); test: ATG_PPARa_TRANS: Attagene TRANS-FACTORIAL HepG2 Assay for human Peroxisome Proliferator-activated Receptor alpha (PPARa) (AID 2283001; active = hit-call score of the fitted dose curve at least 0.9, where 1 is the maximum)
Chain of human Peroxisome Proliferator-activated Receptor alpha (PPARa), PPARA (gene 5465) (Q07869 whole entry, looked up, the tested form may be a part): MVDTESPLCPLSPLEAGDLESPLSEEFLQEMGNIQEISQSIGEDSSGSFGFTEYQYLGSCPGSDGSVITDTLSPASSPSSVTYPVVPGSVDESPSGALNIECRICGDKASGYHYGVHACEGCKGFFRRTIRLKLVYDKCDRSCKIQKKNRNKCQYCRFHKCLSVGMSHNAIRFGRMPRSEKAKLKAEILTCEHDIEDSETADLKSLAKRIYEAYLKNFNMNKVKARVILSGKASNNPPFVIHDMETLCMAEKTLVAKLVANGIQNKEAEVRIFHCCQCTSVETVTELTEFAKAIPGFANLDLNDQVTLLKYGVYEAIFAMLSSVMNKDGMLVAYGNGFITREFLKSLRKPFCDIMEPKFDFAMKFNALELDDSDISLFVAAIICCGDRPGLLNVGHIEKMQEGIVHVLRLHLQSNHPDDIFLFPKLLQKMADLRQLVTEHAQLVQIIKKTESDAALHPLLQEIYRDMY
In short: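 Transfected HepG2 cells treated with test chemical for 24 h. RNA isolated, reverse-transcribed with oligo(dT), PCR-amplified, FAM-labelled and HpaI-digested. Fragments sized by capillary electrophoresis; gain-of-signal fit relative to DMSO.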

[14] = BSK_3C_TissueFactor: BioMAP Diversity Plus: 3C Assay for Tissue Factor Biomarker Activity (AID 2282997); conditions: BioMAP 3C HUVEC, tissue factor biomarker readout; actives raise or lower the signal
In short: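 HUVEC, 3C system, 24 h post-dose; Tissue Factor by ELISA; bidirectional fit vs DMSO baseline.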

[15] = BSK_3C_uPAR: BioMAP Diversity Plus: 3C Assay for Urokinase-type plasminogen activator receptor (uPAR) Biomarker Activity (AID 2282998); conditions: BioMAP 3C HUVEC, uPAR biomarker ELISA; actives raise or lower the signal
In short: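 A multiplexed primary-cell system built on human umbilical vein endothelium was used, with chemical present for 24 h before reading. Cell-surface uPAR was detected by ELISA; signal change in either direction counted against DMSO.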

[16] = BSK_3C_VCAM1: BioMAP Diversity Plus: 3C Assay for Vascular cell adhesion molecule 1 (VCAM1) Biomarker Activity (AID 2282999); conditions: BioMAP 3C HUVEC, VCAM1 ELISA, cytokine-stimulated; actives raise or lower the signal
In short: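 Activity fitted in both directions relative to DMSO, with ELISA measurement of the surface marker on primary HUVEC (3C) at 24 h post-treatment; parallel SRB staining (0.1% SRB, TCA-fixed, 560 nm) flagged overt cytotoxicity.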

[17] = BSK_4H_Eotaxin3: BioMAP Diversity Plus: 4H Assay for Eotaxin 3 Biomarker Activity (AID 2283000); conditions: primary human endothelial cells (HUVEC); actives raise or lower the signal;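 also: CCL26 protein level quantified by ELISA in parallel with SRB cytotoxicity check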
In short: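 Readout is Eotaxin-3 (CCL26) level by ELISA in primary human umbilical vein endothelial cells harvested 24 h after chemical exposure; activity fitted in both directions against DMSO control.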

[18] = biological target: human Peroxisome Proliferator-activated Receptor delta (PPARd), PPARD (gene 5467) (UniProt Q03181); test: ATG_PPARd_TRANS: Attagene TRANS-FACTORIAL HepG2 Assay for human Peroxisome Proliferator-activated Receptor delta (PPARd) (AID 2283002; active = hit-call score of the fitted dose curve at least 0.9, where 1 is the maximum)
Chain of human Peroxisome Proliferator-activated Receptor delta (PPARd), PPARD (gene 5467) (Q03181 whole entry, looked up, the tested form may be a part): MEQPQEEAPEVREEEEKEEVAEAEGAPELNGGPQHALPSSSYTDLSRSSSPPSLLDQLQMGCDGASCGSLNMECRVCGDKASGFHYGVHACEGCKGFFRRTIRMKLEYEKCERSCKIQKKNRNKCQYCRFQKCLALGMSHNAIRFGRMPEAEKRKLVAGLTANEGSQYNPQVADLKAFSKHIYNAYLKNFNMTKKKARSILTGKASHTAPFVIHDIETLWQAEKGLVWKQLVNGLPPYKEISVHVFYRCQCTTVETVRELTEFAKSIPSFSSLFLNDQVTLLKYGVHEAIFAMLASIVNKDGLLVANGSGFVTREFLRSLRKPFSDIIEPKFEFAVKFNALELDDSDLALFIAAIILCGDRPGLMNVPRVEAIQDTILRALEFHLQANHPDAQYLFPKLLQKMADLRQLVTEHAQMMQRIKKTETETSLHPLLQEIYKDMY
In short: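 Transient HepG2 transfection (multiple GAL4-UAS RTUs, chimeric receptor-Gal4); 24 h dosing; total RNA → oligo(dT) RT → PCR → 6-FAM primer extension → HpaI cut → CE. Positive direction vs DMSO.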

[19] = read-out: Intercellular Adhesion Molecule 1 (ICAM1), ICAM1 (gene 3383); test: BSK_3C_ICAM1: BioMAP Diversity Plus: 3C Assay for Intercellular Adhesion Molecule 1 (ICAM1) Biomarker Activity (AID 2283003); conditions: primary human endothelial cells (HUVEC); actives raise or lower the signal
In short: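 ELISA read-out of ICAM-1; HUVEC (primary human), 3C system, 24 h post-dosing; bidirectional fit vs DMSO baseline.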

[20] = biological target: human Retinoic Acid Receptor beta (RARb), RARB (gene 5915) (UniProt P10826); test: ATG_RARb_TRANS: Attagene TRANS-FACTORIAL HepG2 Assay for human Retinoic Acid Receptor beta (AID 2283004; active = hit-call score of the fitted dose curve at least 0.9, where 1 is the maximum)
Chain of human Retinoic Acid Receptor beta (RARb), RARB (gene 5915) (P10826 whole entry, looked up, the tested form may be a part): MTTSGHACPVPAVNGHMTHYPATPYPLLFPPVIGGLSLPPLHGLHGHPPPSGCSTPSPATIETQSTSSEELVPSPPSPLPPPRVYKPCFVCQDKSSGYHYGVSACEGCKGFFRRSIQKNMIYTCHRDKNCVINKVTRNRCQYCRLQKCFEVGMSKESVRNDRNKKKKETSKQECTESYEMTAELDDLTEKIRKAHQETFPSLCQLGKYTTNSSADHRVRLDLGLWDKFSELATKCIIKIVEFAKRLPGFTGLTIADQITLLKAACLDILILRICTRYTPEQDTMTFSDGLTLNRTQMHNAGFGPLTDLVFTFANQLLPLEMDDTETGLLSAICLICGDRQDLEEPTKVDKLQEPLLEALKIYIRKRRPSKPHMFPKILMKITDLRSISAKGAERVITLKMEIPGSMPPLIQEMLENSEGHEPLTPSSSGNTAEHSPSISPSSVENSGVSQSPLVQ
In short: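 Readout is reporter mRNA induction: RNA reverse-transcribed, PCR-amplified, FAM-labelled, HpaI-cut and resolved by capillary electrophoresis. Transiently transfected HepG2 cells carrying exogenous NR–Gal4 chimeras were dosed for 24 h; activity fitted upward relative to DMSO.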

Measured: AC50

CCC[CH2][Sn]([CH2]CCC)([CH2]CCC)[O]C(=O)c1ccccc1
active: [1] 703 nM | [3] 16.1 nM | [10] 188 nM
not listed: [14] | [15] | [16] | [17] | [18] | [19] | [20]
inactive: all other assays above

ClCC(Cl)CCl
not listed: [6] | [9] | [13]
inactive: all other assays above

ClC1=C(Cl)[C@]2(Cl)[C@H]3[C@H]([C@H]4C=C[C@H]3C4)[C@@]1(Cl)C2(Cl)Cl
active: [14] 2350 nM | [15] 3970 nM
not listed: [6] | [9] | [13] | [16] | [17] | [18] | [20]
inactive: all other assays above

c1cc[c]([Hg][c]2ccccc2)cc1
inactive: [1] | [2] | [3] | [5] | [8] | [9] | [10] | [12] | [13]
active: [7] 20600 nM | [11] 19000 nM
